Test results as given in PubChem BioAssay (NCI).
This is part of a sample that, as a whole, favours compounds with a hit. Of some 83,000 tested, about 20% had one in any assay.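 Single-dose data. Exposure time 48 hours. Values below 10 considered active.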 Unmarked numbers belong to inactive results. The source made the active and inactive calls.

Each molecule was assayed on K-562 leukemia (assay: NCI-60 one-dose screen, 48 h (100 = growth as untreated, 0 = no growth, -100 = all killed)). Settings: 10 µM.
With `COc1ccc(-c2csc(NC(=O)CSc3nc(C)c(-c4ccccc4)n3Nc3ccccc3)n2)cc1` the growth was 24.8%. For `Cc1cccc(C)c1NC(=O)c1sc2nc3c(cc2c1N)C(=O)CCC3`, the growth was 64%. `CC(=O)CSC(C)=O` gave a growth of 106%. Work on `S=C1SCC(c2ccccc2)S1` (stereo unspecified) yielded a growth of 106%. `CC(=O)N(C)c1ccc(Nc2ccc(Nc3ccc(N(C)C(C)=O)cc3)c3c2C(=O)c2ccccc2C3=O)cc1` showed a growth of 55.8%. With `COc1ccc(CN2CCC(N3CCCC3=O)c3cc(Cl)ccc32)cc1` (stereo unspecified) the growth was 106%. Work on `CN(C)c1ccc(Cc2ccc(N(C)C)cc2Cl)c(Cl)c1` yielded a growth of 90.2%. With `Clc1cc2c(c(CSc3nc4ccccc4n4cccc34)c1)OCOC2` the growth was 74.4%. For `CC(=O)n1c(-c2ccc(Cl)c(Cl)c2)cn(-c2ccc(Cl)cc2)c1=O`, the growth was -35% (active). With `C#Cc1ccc(-n2c(/C=C/c3ccc4ccccc4n3)nc3ncccc3c2=O)cc1` the growth was 3.17% (active). Molecule `CSc1nn(-c2ccccc2)c2ncnc(Oc3ccccc3)c12` has a growth of 96.5%. `COc1ccc(-c2nc(-c3nc4cc(Cl)c(F)cc4[nH]3)c3ccccn23)cc1` gave a growth of 40.3%. With `C/C(=N\Nc1nc2ccccc2s1)c1ccncn1` the growth was 0.401% (active). `Nc1cc2c(cc1Cl)-c1ccc([N+](=O)[O-])cc1/C2=N\O` gave a growth of 30.5%. With `CN(C)CCN1C(=O)c2cccc3cc(N)cc(c23)C1=O` the growth was 3.5% (active). In the case of `CCCCCCNC(=O)Oc1ccc(/C(=C(/CC)Cc2ccccc2)c2ccc(OCCN3CCCCC3)cc2)cc1`, the growth was 24%.
